From PubChem BioAssay (EPA / NIEHS)
Results filed as inconclusive are left out. Active and inactive are the calls of the source. Rule for the calls, unless noted: active = hit-call score of the fitted dose curve at least 0.9, where 1 is the maximum; inactive = score below 0.9.

Columns and labels:
[1] = read-out: E-selectin (Homo sapiens) (UniProt P16581); assay: BSK_SAg_Eselectin: BioMAP Diversity Plus: SAg Assay for Eselectin Biomarker Activity (AID 2283091); details: primary human HUVEC with PBMC; actives raise or lower the signal
How it was run: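 Primary human endothelial cells and peripheral blood mononuclear cells were co-cultured and exposed to chemical for 24 hours. E-selectin levels were then quantified by ELISA, with bidirectional curve fitting normalised to DMSO controls.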

[2] = read-out: Monokine induced gamma interferon (MIG), CXCL9 (gene 4283); assay: BSK_SAg_MIG: BioMAP Diversity Plus: SAg Assay for Monokine induced gamma interferon (MIG) Biomarker Activity (AID 2283092); details: primary human HUVEC with PBMC; actives raise or lower the signal
How it was run: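 Values reflect bidirectional fitting of ELISA-measured MIG against DMSO vehicle, taken 24 h after dosing of a co-culture of human umbilical vein endothelial cells and peripheral blood mononuclear cells.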

[3] = BSK_SAg_PBMCCytotoxicity: PBMC Cytotoxicity Assessment in the BioMAP Diversity Plus: SAg Assay (AID 2283093); details: primary human HUVEC with PBMC;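 note: PBMC viability measured as Alamar Blue reduction fluorescence at 546/580 nm; fitted both ways against DMSO so a hit may be loss or gain of signal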;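 for AC50: PBMC superantigen activated with SEB plus TSST-1 one hour after compound addition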
How it was run: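 Human umbilical vein endothelial cells co-cultured with PBMC; PBMC (75,000/well) pre-treated with compound 1 h, then activated with SEB and TSST-1 (20 ng/mL final each) for 90 h. Alamar Blue added 6 h, fluorescence 546/580 nm; bidirectional fit versus DMSO.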

[4] = read-out: Interleukin-8 (IL8), CXCL8 (gene 3576); assay: BSK_SAg_IL8: BioMAP Diversity Plus: SAg Assay for Interleukin-8 (IL8) Biomarker Activity (AID 2283094); details: primary human HUVEC with PBMC; actives raise or lower the signal
How it was run: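 ELISA read-out of IL-8 in a primary human vascular co-culture (umbilical vein endothelium plus PBMC), taken 24 h after compound addition. Values derive from bidirectional fits against DMSO negative controls.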

[5] = BSK_SAg_Proliferation: Cell Proliferation Assessment in the BioMAP Diversity Plus: SAg Assay (AID 2283095); details: primary human HUVEC with PBMC;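 note: relative cell number as total protein by SRB absorbance in sub-confluent culture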
How it was run: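 Cells (endothelium plus PBMC, human primary) were dosed with chemical, cultured 96 h, fixed in 10% TCA and stained with 0.1% SRB. Absorbance at 560 nm gave relative protein, fitted bidirectionally relative to DMSO.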

[6] = BSK_SAg_SRB: Viability Assessment in the BioMAP Diversity Plus: SAg Assay (AID 2283096); details: primary human HUVEC with PBMC;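 note: cells read one day after compound addition; hits may be either gain or loss of signal compared with DMSO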
How it was run: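 Endothelial/PBMC primary human co-culture; compound 24 h; fix 10% TCA, stain 0.1% SRB, A560; protein content as cytotoxicity proxy; bidirectional curve fit, DMSO = baseline.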

[7] = biological target: human CYP1A1, CYP1A1 (gene 1543) (UniProt P04798); assay: NVS_ADME_hCYP1A1: NovaScreen (NVS) CYP450-related Enzyme Activity (ADME) Assay for human CYP1A1 (AID 2283100; active = hit-call score of the fitted dose curve at least 0.9, where 1 is the maximum)
How it was run: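 Compounds first went through duplicate single-concentration testing at 10 uM against purified CYP1A1. Those passing a threshold such as 30% inhibition entered singleton dose-response, highest concentration 20 uM. Signal was fluorescence measured after 1 hour.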

[8] = biological target: human CYP2B6, CYP2B6 (gene 1555) (UniProt P20813); assay: NVS_ADME_hCYP2B6: NovaScreen (NVS) CYP450-related Enzyme Activity (ADME) Assay for human CYP2B6 (AID 2283101; active = hit-call score of the fitted dose curve at least 0.9, where 1 is the maximum)
How it was run: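 Compounds were first screened in duplicate at 10 uM against recombinant enzyme, with the fluorescent product measured after 1 hour. Active compounds were retested over a concentration series. Loss of fluorescence versus acetonitrile control was scored as reduced enzyme activity.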

[9] = biological target: human CYP1A2, CYP1A2 (gene 1544) (UniProt P05177); assay: NVS_ADME_hCYP1A2: NovaScreen (NVS) CYP450-related Enzyme Activity (ADME) Assay for human CYP1A2 (AID 2283102; active = hit-call score of the fitted dose curve at least 0.9, where 1 is the maximum;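 note: fluorescence from turnover of a fluorogenic substrate by recombinant insect-cell CYP1A2; potency for inhibition since loss of fluorescence marks reduced CYP1A2 activity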)
How it was run: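 Compounds were tested at 10 uM in duplicate against recombinant CYP1A2 produced in insect cells. Enzyme activity was measured by fluorescence 0.5 h after dosing, with loss of signal versus acetonitrile control. Active compounds were re-tested in concentration series.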

Measured: AC50

Chain of human CYP1A2, CYP1A2 (gene 1544) (P05177 whole entry, looked up): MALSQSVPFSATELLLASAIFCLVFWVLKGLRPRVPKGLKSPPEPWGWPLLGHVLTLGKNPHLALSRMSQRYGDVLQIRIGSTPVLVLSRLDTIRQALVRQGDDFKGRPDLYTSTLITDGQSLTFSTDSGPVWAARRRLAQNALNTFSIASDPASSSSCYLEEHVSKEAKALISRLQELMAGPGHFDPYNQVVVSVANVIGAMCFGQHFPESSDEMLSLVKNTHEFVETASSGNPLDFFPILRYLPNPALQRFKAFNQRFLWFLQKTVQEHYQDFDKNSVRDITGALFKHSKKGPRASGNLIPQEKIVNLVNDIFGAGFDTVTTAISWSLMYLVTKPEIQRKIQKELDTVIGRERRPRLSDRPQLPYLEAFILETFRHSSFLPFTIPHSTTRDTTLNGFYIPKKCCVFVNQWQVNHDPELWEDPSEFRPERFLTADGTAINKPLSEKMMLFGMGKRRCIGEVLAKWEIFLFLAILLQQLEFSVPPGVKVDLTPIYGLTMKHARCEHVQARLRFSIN
Chain of human CYP2B6, CYP2B6 (gene 1555) (P20813 whole entry, looked up): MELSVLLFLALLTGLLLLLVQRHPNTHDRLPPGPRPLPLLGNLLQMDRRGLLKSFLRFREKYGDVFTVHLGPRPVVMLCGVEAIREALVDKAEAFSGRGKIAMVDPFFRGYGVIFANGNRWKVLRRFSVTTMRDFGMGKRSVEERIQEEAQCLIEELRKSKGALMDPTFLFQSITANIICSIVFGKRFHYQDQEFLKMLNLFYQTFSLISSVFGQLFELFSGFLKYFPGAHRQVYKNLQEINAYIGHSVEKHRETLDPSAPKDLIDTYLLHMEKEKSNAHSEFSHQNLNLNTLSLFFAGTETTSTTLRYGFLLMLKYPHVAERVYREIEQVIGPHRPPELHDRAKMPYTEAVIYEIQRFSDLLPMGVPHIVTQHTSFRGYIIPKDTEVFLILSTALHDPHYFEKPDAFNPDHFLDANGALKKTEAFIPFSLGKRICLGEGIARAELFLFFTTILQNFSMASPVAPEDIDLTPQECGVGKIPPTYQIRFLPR
Chain of human CYP1A1, CYP1A1 (gene 1543) (P04798 whole entry, looked up): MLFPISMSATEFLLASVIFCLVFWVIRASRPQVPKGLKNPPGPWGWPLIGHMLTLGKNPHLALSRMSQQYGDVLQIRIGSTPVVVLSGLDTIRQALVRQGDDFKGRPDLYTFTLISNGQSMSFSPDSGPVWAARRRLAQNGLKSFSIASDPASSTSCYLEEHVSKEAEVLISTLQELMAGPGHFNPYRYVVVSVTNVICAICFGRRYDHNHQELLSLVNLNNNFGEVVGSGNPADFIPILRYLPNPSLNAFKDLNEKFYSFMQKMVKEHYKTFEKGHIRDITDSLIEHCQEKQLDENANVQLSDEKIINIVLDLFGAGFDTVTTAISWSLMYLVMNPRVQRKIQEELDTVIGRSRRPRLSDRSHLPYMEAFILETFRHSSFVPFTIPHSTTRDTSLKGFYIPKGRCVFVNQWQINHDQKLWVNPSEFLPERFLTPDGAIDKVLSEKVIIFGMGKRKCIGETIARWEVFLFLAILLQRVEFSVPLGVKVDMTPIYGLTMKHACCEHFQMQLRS
Chain of E-selectin (Homo sapiens) (P16581 whole entry, looked up): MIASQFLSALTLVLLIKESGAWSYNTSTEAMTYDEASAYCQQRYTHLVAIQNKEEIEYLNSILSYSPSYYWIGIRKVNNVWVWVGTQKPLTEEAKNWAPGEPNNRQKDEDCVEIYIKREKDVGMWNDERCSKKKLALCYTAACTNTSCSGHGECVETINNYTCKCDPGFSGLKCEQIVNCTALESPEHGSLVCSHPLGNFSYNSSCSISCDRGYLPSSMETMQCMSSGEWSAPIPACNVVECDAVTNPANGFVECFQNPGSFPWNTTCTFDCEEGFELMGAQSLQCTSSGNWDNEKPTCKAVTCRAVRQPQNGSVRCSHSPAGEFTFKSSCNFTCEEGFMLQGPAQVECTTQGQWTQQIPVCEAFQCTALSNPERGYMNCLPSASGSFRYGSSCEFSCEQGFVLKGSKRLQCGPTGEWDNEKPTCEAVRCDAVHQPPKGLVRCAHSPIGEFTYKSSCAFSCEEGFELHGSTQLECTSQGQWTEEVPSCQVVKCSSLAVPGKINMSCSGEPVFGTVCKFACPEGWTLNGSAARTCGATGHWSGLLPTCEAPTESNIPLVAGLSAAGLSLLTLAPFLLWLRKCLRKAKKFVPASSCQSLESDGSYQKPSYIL

CC(C)=CC1C(C(=O)OCc2coc(Cc3ccccc3)c2)C1(C)C (configuration not stated)
active: [1] 16.6 µM | [3] 5.08 µM | [4] 12.7 µM | [5] 15.7 µM
inactive: [2] | [6]

Cc1ccc(N=CN(C)C=Nc2ccc(C)cc2C)c(C)c1
inactive: [4]
active: [1] 26.5 µM | [2] 30.7 µM | [3] 34.9 µM | [5] 21.7 µM | [6] 33.2 µM

CNC(=O)N(C)c1nnc(C(C)(C)C)s1
inactive: [1] | [2] | [3] | [4] | [5] | [6]

Cc1nc(N(C)C)nc(OC(=O)N(C)C)c1C
inactive: [1] | [2] | [3] | [4] | [5] | [6]

CN/C(=N\[N+](=O)[O-])NCc1cnc(Cl)s1
inactive: [1] | [2] | [3] | [4] | [5] | [6]

COP(=S)(OC)SCn1nnc2ccccc2c1=O
active: [1] 10.4 µM | [5] 30.2 µM | [7] 0.363 µM | [8] 0.302 µM | [9] 2.79 µM
inactive: [2] | [3] | [4] | [6]

CCNC(=O)NC(=O)C(C#N)=NOC
inactive: [1] | [2] | [3] | [4] | [5] | [6]

O=C1C2CC=CCC2C(=O)N1SC(Cl)(Cl)Cl (configuration not stated)
inactive: [2] | [6]
active: [1] 26.2 µM | [3] 32.6 µM | [4] 25.3 µM | [5] 28.7 µM | [9] 6.89 µM

Cn1c(-c2ccccc2)cc(-c2ccccc2)[n+]1C
active: [1] 4.84 µM | [3] 3.97 µM | [4] 4.04 µM | [5] 3.16 µM
inactive: [2] | [6]

COc1ccc(-c2ccccc2)cc1NNC(=O)OC(C)C
active: [7] 0.597 µM | [9] 0.956 µM
inactive: [1] | [2] | [3] | [4] | [5] | [6]

COCc1cnc(C2=NC(C)(C(C)C)C(=O)N2)c(C(=O)O)c1 (configuration not stated)
inactive: [1] | [2] | [3] | [4] | [5] | [6]

COC(=O)c1c(C(F)F)nc(C(F)(F)F)c(C2=NCCS2)c1CC(C)C
active: [1] 20 µM | [3] 12.1 µM | [5] 14.6 µM | [6] 32.5 µM | [8] 5.93 µM | [9] 0.561 µM
inactive: [2] | [4]

COP(=O)(OC)O/C(C)=C/C(=O)N(C)C
inactive: [1] | [2] | [3] | [4] | [6]

CO/N=C(/C1=NOCCO1)c1ccccc1Oc1ncnc(Oc2ccccc2Cl)c1F
active: [1] 12.7 µM | [2] 34.7 µM | [3] 1.98 µM | [4] 11 µM | [6] 18.3 µM

OC(c1ccc(Cl)cc1)(c1ccc(Cl)cc1)C(Cl)(Cl)Cl
active: [1] 27.2 µM | [2] 34.4 µM | [3] 20 µM | [4] 27.9 µM | [5] 15 µM | [6] 31.8 µM

Clc1cccc(C(Cl)(Cl)Cl)n1
inactive: [1] | [2] | [3] | [4] | [5] | [6]

Cc1cc(C)nc(Nc2ccccc2)n1
active: [1] 20 µM | [3] 7.57 µM | [4] 13.8 µM
inactive: [2] | [5] | [6]

CCOc1nc(F)cc2nc(S(=O)(=O)Nc3c(Cl)cccc3Cl)nn12
inactive: [1] | [2] | [3] | [4] | [5] | [6]

CCOP(=O)(OCC)Oc1nc(Cl)c(Cl)cc1Cl
active: [5] 17.1 µM | [6] 20 µM | [7] 7.46 µM | [8] 8.04 µM | [9] 3.36 µM
inactive: [1] | [2] | [3] | [4]

CS(=O)(=O)c1cc(C(F)(F)F)ccc1C(=O)c1cnoc1C1CC1
inactive: [1] | [2] | [3] | [4] | [6]

CCSC(=O)N1CCCCCC1
inactive: [1] | [2] | [3] | [4] | [5] | [6]

COC(=O)NC(=S)Nc1ccccc1NC(=S)NC(=O)OC
active: [1] 15.1 µM | [3] 14 µM | [4] 25.1 µM | [5] 19.2 µM
inactive: [2] | [6]

CCCCC(C#N)(Cn1cncn1)c1ccc(Cl)cc1 (configuration not stated)
inactive: [1] | [2] | [3] | [4] | [5] | [6]
active: [7] 10.4 µM | [8] 6.49 µM

COCC(=O)N(c1c(C)cccc1C)C(C)C(=O)OC (configuration not stated)
active: [6] 26.1 µM
inactive: [1] | [2] | [3] | [4] | [5]

CC1(C)CCC(=Cc2ccc(Cl)cc2)C1(O)Cn1cncn1 (configuration not stated)
inactive: [1] | [2] | [3] | [4] | [5] | [6]
active: [7] 0.908 µM

Nc1cnn(-c2ccccc2)c(=O)c1Cl
inactive: [1] | [2] | [3] | [4] | [5] | [6]

CCOc1cc(C(C)(C)C)ccc1C1COC(c2c(F)cccc2F)=N1 (configuration not stated)
active: [1] 16.5 µM | [2] 36.1 µM | [3] 28.9 µM | [4] 18.6 µM | [5] 11.9 µM | [6] 22.1 µM

Cc1c(COC(=O)[C@@H]2[C@H](/C=C(\Cl)C(F)(F)F)C2(C)C)cccc1-c1ccccc1
active: [1] 10.3 µM | [4] 9.35 µM | [5] 14.1 µM | [6] 9.26 µM
inactive: [2] | [3]

CNC(=O)Oc1cccc2ccccc12
active: [3] 15.9 µM | [5] 22.4 µM | [9] 5.35 µM
inactive: [1] | [2] | [4] | [6]

C=CCOC(=O)C(C)(C)OC(=O)c1cc(-n2c(=O)cc(C(F)(F)F)n(C)c2=O)ccc1Cl
active: [1] 31.1 µM
inactive: [2] | [3] | [4] | [5] | [6]

CCCN(CC)CC1COC2(CCC(C(C)(C)C)CC2)O1 (configuration not stated)
active: [1] 12.9 µM | [3] 12.2 µM | [4] 12.1 µM | [5] 6.99 µM
inactive: [2] | [6]

CCNP(=S)(OC)O/C(C)=C/C(=O)OC(C)C (configuration not stated)
active: [7] 2.43 µM | [8] 0.723 µM | [9] 5.76 µM
inactive: [1] | [2] | [3] | [4] | [5] | [6]

COC(=O)NS(=O)(=O)c1ccc(N)cc1
inactive: [1] | [2] | [3] | [4] | [6]
